Results on 1 compound are retold here after PubChem BioAssay AID1159580 (chemical genetic matrix, 2015).

The whole screen tested about 5,500 compounds, of which about 2,000 (36%) were called active. Roughly 18% stayed inconclusive and do not appear here. This is one part of the list. Values without a mark were called inactive. Rule as the data show it: active = normalized growth mostly below about 0.91 (no sharp cut-off); inconclusive = no clear call, values can overlap the other calls; inactive = mostly above about 0.92.

The test is described as follows: chemical genetic growth profiling, strain panel (AID 1159580).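 Also: tested at 20 µM; growth read once vehicle control cultures reached saturation at 30 °C; 1 = growth at the plate median or of vehicle wells; lower values mean less growth of the strain.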 The settings on record: S. cerevisiae deletion strains, growth OD.

On to `CC(=O)[C@H]1CC[C@H]2[C@@H]3CCC4=CC(=O)CC[C@]4(C)[C@H]3CC[C@]12C`, for which the normalized growth (locus YAL013W, strain DEP1, hits give low values) was 0.994; the normalized growth (locus YAL040C, strain CLN3, hits give low values) was 0.992; the normalized growth (locus YCL061C, strain MRC1 (second series), hits give low values) was 1; the normalized growth (locus YDR363W, strain ESC2, hits give low values) was 1.01; the normalized growth (locus YER002W, strain NOP16, hits give low values) is 0.973; the normalized growth (locus YGR078C, strain PAC10, hits give low values) was 0.998. In addition, the normalized growth (locus YGR229C, strain SMI1, hits give low values) was 1.17 [resistant] (active); the normalized growth (locus YJR075W, strain HOC1, hits give low values) was 0.99; the normalized growth (locus YMR307W, strain GAS1, hits give low values) is 0.979; the normalized growth (locus YNL175C, strain NOP13, hits give low values) was 0.991; the normalized growth (locus YNL197C, strain WHI3, hits give low values) is 0.986; the normalized growth (locus YNL224C, strain SQS1, hits give low values) was 0.992. In addition, the normalized growth (locus YOR083W, strain WHI5 (second series), hits give low values) is 1.01; the normalized growth (locus YPL055C, strain LGE1, hits give low values) is 0.99; the normalized growth (locus YPL241C, strain CIN2, hits give low values) is 0.995.
